Whole data set: some 8,300 sequences, median “log2 fold change of degron read counts, EGFP-low vs EGFP+ sorted cells (limma voom), compound-induced degradation” near -1.1, cut for the highest 2% near 3.2. This excerpt belongs to a sample that is enriched for the highest values.
Biological target: T1, CRBN, Q96SW2
T1 chain: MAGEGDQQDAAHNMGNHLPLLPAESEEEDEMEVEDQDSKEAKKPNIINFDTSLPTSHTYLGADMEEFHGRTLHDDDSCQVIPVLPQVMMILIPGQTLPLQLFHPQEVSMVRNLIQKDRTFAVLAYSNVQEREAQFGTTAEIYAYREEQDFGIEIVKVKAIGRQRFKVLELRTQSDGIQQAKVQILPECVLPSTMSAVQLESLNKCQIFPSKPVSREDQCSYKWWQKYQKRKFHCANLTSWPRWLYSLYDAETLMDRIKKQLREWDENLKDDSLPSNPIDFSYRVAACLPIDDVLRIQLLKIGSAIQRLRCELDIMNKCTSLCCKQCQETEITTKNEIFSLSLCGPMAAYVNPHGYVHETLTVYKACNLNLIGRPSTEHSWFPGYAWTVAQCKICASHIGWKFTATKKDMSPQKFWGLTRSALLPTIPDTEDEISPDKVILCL
Experiment: log2 fold change of degron read counts, EGFP-low vs EGFP+ sorted cells (limma voom), compound-induced degradation; higher = more compound-induced degradation of the degron-EGFP fusion; degrons are variants of IKZF1/3 zinc finger 2; compound dose not given here
Conditions: Jurkat, 18 h

[1] = compound: compound 19 (5-tert-butyl-thalidomide)
[2] = compound: compound 22 (5-morpholino-thalidomide)
[3] = compound: compound 33 (diphenyl IMiD analogue)
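Further: pooled lentiviral library of zinc finger degron-EGFP fusions in mCherry-positive Jurkat cells, FACS-sorted after compound exposure, with degron abundance counted by next-generation sequencing.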

B1: 46F_47E_49E_50I_52G_53A_54R_55F_67L_, Q9UKT9 (peptide)
chain: FECEICGARFTQKGNLLRHIKL
[1]
  log2 fold change of degron read counts: 1.13
[2]
  log2 fold change of degron read counts: -0.528
[3]
  log2 fold change of degron read counts: 1.59
compound: thalidomide
  log2 fold change of degron read counts: 3.55

B2: 46F_47E_49E_50I_52G_53A_54L_55F_67L_, Q9UKT9 (peptide)
chain: FECEICGALFTQKGNLLRHIKL
[1]
  log2 fold change of degron read counts: -2.06
[2]
  log2 fold change of degron read counts: -1.77
[3]
  log2 fold change of degron read counts: 0.784
compound: thalidomide
  log2 fold change of degron read counts: 1.34

B3: 46F_47Y_49E_50I_52G_53A_54F_55F_67L_, Q9UKT9 (peptide)
chain: FYCEICGAFFTQKGNLLRHIKL
[1]
  log2 fold change of degron read counts: 3.38
[2]
  log2 fold change of degron read counts: 3.27
[3]
  log2 fold change of degron read counts: 2.4
compound: thalidomide
  log2 fold change of degron read counts: -0.228

B4: 46F_47C_49E_50I_52G_53A_54F_55F_67L_, Q9UKT9 (peptide)
chain: FCCEICGAFFTQKGNLLRHIKL
[1]
  log2 fold change of degron read counts: 0.678
[2]
  log2 fold change of degron read counts: -0.0744
[3]
  log2 fold change of degron read counts: 1.4
compound: thalidomide
  log2 fold change of degron read counts: -0.2

B5: 46F_47W_49E_50I_52G_53A_54L_55F_67L_, Q9UKT9 (peptide)
chain: FWCEICGALFTQKGNLLRHIKL
[1]
  log2 fold change of degron read counts: 2.93
[2]
  log2 fold change of degron read counts: 2.99
[3]
  log2 fold change of degron read counts: 2.06
compound: thalidomide
  log2 fold change of degron read counts: -0.0847

B6: 46F_47W_49E_50I_52G_53A_54R_55F_67L_, Q9UKT9 (peptide)
chain: FWCEICGARFTQKGNLLRHIKL
[1]
  log2 fold change of degron read counts: 3.43
[2]
  log2 fold change of degron read counts: 3.51
[3]
  log2 fold change of degron read counts: 1.48
compound: thalidomide
  log2 fold change of degron read counts: 1.46

B7: 46F_47T_49E_50I_52G_53A_54R_55F_67L_, Q9UKT9 (peptide)
chain: FTCEICGARFTQKGNLLRHIKL
[1]
  log2 fold change of degron read counts: 1.84
[2]
  log2 fold change of degron read counts: 3.12
[3]
  log2 fold change of degron read counts: 1.85
compound: thalidomide
  log2 fold change of degron read counts: 3.23

B8: 46F_47A_49E_50I_52G_53A_54F_55F_67L_, Q9UKT9 (peptide)
chain: FACEICGAFFTQKGNLLRHIKL
[1]
  log2 fold change of degron read counts: 2.61
[2]
  log2 fold change of degron read counts: 0.556
[3]
  log2 fold change of degron read counts: -0.131
compound: thalidomide
  log2 fold change of degron read counts: -0.84

B9: 46F_47F_49E_50I_52G_53A_54R_55F_67L_, Q9UKT9 (peptide)
chain: FFCEICGARFTQKGNLLRHIKL
[1]
  log2 fold change of degron read counts: 3.53
[2]
  log2 fold change of degron read counts: 3.66
[3]
  log2 fold change of degron read counts: 1.66
compound: thalidomide
  log2 fold change of degron read counts: 1.89

B10: 46F_47H_49P_50I_52G_53H_54S_55F_67L_, Q9UKT9 (peptide)
chain: FHCPICGHSFTQKGNLLRHIKL
[1]
  log2 fold change of degron read counts: -2.13
[2]
  log2 fold change of degron read counts: -1.94
[3]
  log2 fold change of degron read counts: -1.36
compound: thalidomide
  log2 fold change of degron read counts: -2.32

B11: 46F_47D_49N_50Q_52G_53R_54H_55F_67L_, Q9UKT9 (peptide)
chain: FDCNQCGRHFTQKGNLLRHIKL
[1]
  log2 fold change of degron read counts: -2.61
[2]
  log2 fold change of degron read counts: -2.91
[3]
  log2 fold change of degron read counts: -2.55
compound: thalidomide
  log2 fold change of degron read counts: -2.64

B12: 46F_47F_49E_50Q_52G_53A_54I_55F_67L_, Q9UKT9 (peptide)
chain: FFCEQCGAIFTQKGNLLRHIKL
[1]
  log2 fold change of degron read counts: -0.0994
[2]
  log2 fold change of degron read counts: 0.676
[3]
  log2 fold change of degron read counts: -1.15
compound: thalidomide
  log2 fold change of degron read counts: -1.09

B13: 46L_47G_49N_50Q_52G_53F_54S_55C_67L_, Q9UKT9 (peptide)
chain: LGCNQCGFSCTQKGNLLRHIKL
[1]
  log2 fold change of degron read counts: -1.87
[2]
  log2 fold change of degron read counts: -2.27
[3]
  log2 fold change of degron read counts: -1.97
compound: thalidomide
  log2 fold change of degron read counts: -1.71

B14: 46F_47H_49N_50Q_52G_53H_54D_55F_67L_, Q9UKT9 (peptide)
chain: FHCNQCGHDFTQKGNLLRHIKL
[1]
  log2 fold change of degron read counts: -2.36
[2]
  log2 fold change of degron read counts: -2.92
[3]
  log2 fold change of degron read counts: -3.64
compound: thalidomide
  log2 fold change of degron read counts: -3.18

B15: 46F_47R_49P_50I_52G_53R_54K_55F_67L_, Q9UKT9 (peptide)
chain: FRCPICGRKFTQKGNLLRHIKL
[1]
  log2 fold change of degron read counts: -1.49
[2]
  log2 fold change of degron read counts: -0.504
[3]
  log2 fold change of degron read counts: 0.233
compound: thalidomide
  log2 fold change of degron read counts: 0.803

B16: 46F_47I_49N_50Q_52G_53R_54H_55F_67L_, Q9UKT9 (peptide)
chain: FICNQCGRHFTQKGNLLRHIKL
[1]
  log2 fold change of degron read counts: -2.53
[2]
  log2 fold change of degron read counts: -2.91
[3]
  log2 fold change of degron read counts: -2.85
compound: thalidomide
  log2 fold change of degron read counts: -2.39

B17: 46F_47R_49D_50Q_52G_53A_54Q_55F_67L_, Q9UKT9 (peptide)
chain: FRCDQCGAQFTQKGNLLRHIKL
[1]
  log2 fold change of degron read counts: -2.54
[2]
  log2 fold change of degron read counts: -2.73
[3]
  log2 fold change of degron read counts: -1.77
compound: thalidomide
  log2 fold change of degron read counts: -2.38

B18: 46F_47M_49E_50Q_52G_53A_54S_55F_67L_, Q9UKT9 (peptide)
chain: FMCEQCGASFTQKGNLLRHIKL
[1]
  log2 fold change of degron read counts: -1.6
[2]
  log2 fold change of degron read counts: -1.45
[3]
  log2 fold change of degron read counts: 1.54
compound: thalidomide
  log2 fold change of degron read counts: -0.529

Source: the supplement of paper PMC12645437, “Orthogonal IMiD-Degron Pairs Induce Selective Protein Degradation in Cells” (ACS Chemical Biology, 2025)
